# The full ranking holds about 33,000 sequences; the median of “E-score (-0.5 to 0.5)” is about -0.0059, and the highest 2% start at about 0.26. Only a selection was taken, and the highest values are over-represented in it overall.
# Target: T1, Cin5 (UniProt P40917)
# T1 sequence: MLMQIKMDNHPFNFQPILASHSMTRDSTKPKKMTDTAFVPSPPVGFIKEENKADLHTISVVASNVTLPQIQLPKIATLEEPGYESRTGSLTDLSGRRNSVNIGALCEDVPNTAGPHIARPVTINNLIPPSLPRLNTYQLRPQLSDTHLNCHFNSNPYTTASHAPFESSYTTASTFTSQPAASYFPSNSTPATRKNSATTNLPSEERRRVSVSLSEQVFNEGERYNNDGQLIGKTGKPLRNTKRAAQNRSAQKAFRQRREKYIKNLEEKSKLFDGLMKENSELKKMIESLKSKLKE
# Assay: PBM E-score (8-mer binding enrichment) (E-score (-0.5 to 0.5)); higher = stronger / more preferred TF binding
# Settings: protein concentration: 100 nM; construct: GST-full length
# Protocol: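 Universal 'all 10-mer' protein binding microarrays (Agilent AMADID 015681) probed with GST-tagged S. cerevisiae TFs (full-length or DBD) made by in vitro transcription/translation (PURExpress), about 100-200 nM. Bound TF was detected with fluorescent anti-GST. Each ungapped 8-mer (which stands for itself and its reverse complement) is scored by the PBM enrichment score (E-score), a modified Wilcoxon-Mann-Whitney statistic from -0.5 to +0.5, computed with the Universal PBM Analysis Suite. Scale: above 0.35 generally sequence-specific binding.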
row,Sequence,PBM E-score
1,AGTTCCGA,0.123
2,TGGCCTAA,-0.0968
3,TAAGATTA,0.274
4,TATATCAA,0.196
5,CCGTAAGC,0.332
6,GGTAATGA,0.153
7,GAAACGCC,0.114
8,GCATAGCA,-0.0462
9,GCATGATA,0.168
10,AATGTAAA,0.19
11,TATATAGA,0.238
12,GAAATTAA,0.273
13,AACCCTAT,0.107
14,CGTTGCGA,-0.0384
15,AATAATCC,0.0532
16,CCTGGTAC,-0.1
17,ATAAATTC,0.0845
18,ATTAGGGC,-0.0867
19,GTTAGTTA,0.225
20,CAGGGCGC,-0.0291
21,CTTATATC,0.232
22,AATGTCAA,0.176
23,ATAAATTG,0.272
24,AAAGTTGC,0.0362
25,CCCTAGAC,-0.112

row,Sequence,PBM E-score
1,AAGATATA,0.152
2,GTAAGCAC,0.319
3,CGGAACAA,0.302
4,ATCATATG,0.169
5,TATGCTCA,0.132
6,CTGCTTAA,0.00628
7,GAACTCCA,0.0209
8,AACAAGAT,0.146
9,AATTACAT,0.322
10,CGGTAACG,-0.0557
11,CCCACTAC,0.0221
12,TACGATGA,0.12
13,AACAATAA,0.257
14,AGACAGAC,0.192
15,AGGCTTGA,-0.0503
16,CGACGTAC,-0.00505
17,AACCCAGA,-0.0895
18,AGTAAGGG,0.0482
19,CCGCGGGA,0.316
20,CTATTGAG,0.144
21,ACACGTAA,0.3
22,TCTATTAA,0.109
23,CTCCGCTA,-0.116
24,AACATAAC,0.223
25,ATTAGTAC,0.173

row,Sequence,PBM E-score
1,ACCGCTCG,-0.0731
2,AATATTAG,0.215
3,CAAATATC,0.282
4,GTGATGTA,0.172
5,ATAAGCTA,0.2
6,ATCCGGAC,-0.149
7,AAGCTTAG,0.306
8,CGTAATTC,0.228
9,GAATATTA,0.274
10,TCACCTAA,0.142
11,CTAGGTTA,0.118
12,GTTTGGTA,0.296
13,GAATCCGA,0.0296
14,CATATTGA,0.0883
15,AGGGTCGA,-0.084
16,AATTTCCG,0.18
17,AACCCTTA,0.168
18,TACCACCA,-0.0388
19,ACCACCTG,-0.0268
20,CCCGCGCG,0.138
21,AGACAATA,0.279
22,AGCCTTAG,-0.197
23,CTGCTTTC,0.058
24,GTGACATA,0.303
25,ATTAACTC,0.17

row,Sequence,PBM E-score
1,GTGCTCGA,-0.0887
2,AATATAGG,0.317
3,ACCGTACA,-0.108
4,CTAAAGTA,-0.0582
5,CATCGAAA,-0.0105
6,AAGAAGAA,0.0684
7,CCTTACTA,0.0454
8,CGTGCGGC,-0.139
9,TAATAATA,0.274
10,TAAATGTA,0.191
11,CAGACGAC,-0.168
12,CCGCGCGA,0.186
13,ATTAGTTG,0.241
14,AATGCGGC,-0.00913
15,CCGTAATC,0.329
16,CACGGGCC,-0.296
17,TATAGATA,0.176
18,ACTATCTA,0.148
19,ACGCCTGC,-0.234
20,GTATTAAA,0.149
21,GATAATCA,0.159
22,AGGTTCTC,-0.153
23,AATTGGGC,0.0334
24,CTGATTTA,0.0451
25,AAATGGTA,0.268

row,Sequence,PBM E-score
1,AACTCGGC,0.121
2,CACTGAAA,0.108
3,GTTTATTA,0.215
4,AAACATAC,0.0238
5,ATCATAAG,0.204
6,CAAGCCTA,-0.16
7,TCGATTAA,0.267
8,GACCGGAA,-0.0318
9,GTTAGCTA,0.0147
10,CTAGCCGC,0.0223
11,CGCTGGGC,-0.295
12,CAATTATC,0.277
13,AGGGGTGC,-0.088
14,ATTAGATA,0.301
15,AAATATTC,0.183
16,CGACTTGA,-0.0696
17,AGCGGGCG,-0.0666
18,ACACATAA,0.274
19,TAATACCA,0.279
20,CTTGAGCC,-0.241
21,GGCGCGGA,-0.189
22,TACATACA,0.238
23,ATTAATGG,0.156
24,GTGGAAGA,-0.192
25,CTTTCGCC,-0.0892

row,Sequence,PBM E-score
1,AGATCTGA,0.0167
2,ATATTACG,0.376
3,GTTAACTA,0.205
4,AAGCTTAA,0.164
5,GTATTAAC,0.00428
6,AATAATTC,0.261
7,AGCTGATA,0.0998
8,ATCATTTA,0.226
9,GATATCCA,0.183
10,CCAAAATA,0.113
11,GGCTGTCA,-0.21
12,CCATTACA,0.223
13,TTATAAAA,0.289
14,ATGCTTTA,-0.0364
15,CAACCGTC,-0.179
16,GATGACAA,0.27
17,ATCGTGTC,0.0401
18,CAGGTCCC,-0.187
19,GAGTCGAC,0.063
20,ACAGCTTG,0.11
21,TATAATGA,0.21
22,TCATATGA,0.272
23,ATATTATG,0.379
24,AGAAGATA,0.188
25,TACTAATA,0.193

row,Sequence,PBM E-score
1,TAAGAAGA,0.122
2,ATGCTTAG,0.313
3,AAGTTGTA,0.178
4,AATAATAC,0.181
5,AGGTATCC,0.0225
6,TAATCAAA,0.329
7,GAACGTAC,-0.115
8,ATTAACTG,0.237
9,GCTTAATA,0.207
10,CCGAAAGC,-0.328
11,GTGTTGAA,0.0739
12,AAGCTACC,0.106
13,ATGTATTG,0.304
14,GCGTCCAC,-0.283
15,CAAGGTGA,-0.0314
16,GAATGGAA,0.181
17,GTTACCTA,0.131
18,ATAGTAAA,0.198
19,CAAATGGA,-0.0888
20,AAAGATGA,0.00284
21,AGGAAATA,0.164
22,GCACTTAC,0.112
23,GATAGTAA,0.195
24,CACTGAAC,0.0413
25,CCTATCCG,-0.0857

# Reference: the supplement of paper PMC3334620
